# Measurements reported in the supplement of paper PMC12339681.
# Where a name gives a salt, the structure may show the parent alone.
# System: PBMC-derived induced microglia-like cells (piMGLC)
# Experiment: synaptosome phagocytic index relative to DMSO control (fraction of DMSO); higher = more phagocytosis
# Details: concentration: 10 uM (2 uM for compounds listed in Table S2); pretreatment time: 24 h; assay time: 3 h
# Protocol: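 PBMC-derived induced microglia-like cells (piMGLCs) in 96-well plates were pretreated for 24 h with CNS-penetrant library compounds (MedChemExpress HY-L028), mostly at 10 uM; Table S2 lists 9 compounds at 2 uM. pHrodo-Red-labelled human iPSC-neuron synaptosomes (3 ug/well) were then added for 3 h, and cells were fixed and imaged by confocal microscopy. Phagocytic index (synaptosome area / cell count, CellProfiler) is a mean over 3 replicate wells on different plates, normalized to the DMSO control. Compounds leaving <10% of DMSO cell count were marked toxic and given no value.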
row,Compound,synaptosome phagocytic index
1,NCCc1c[nH]c2ccc(O)cc12 [Serotonin_hydrochloride],0.812
2,CNCC/C=C/c1cccnc1 [Rivanicline_hemioxalate],0.922
3,Clc1ccc(N2CCN(Cc3c[nH]c4ncccc34)CC2)cc1,0.89
4,CC[C@@H](C(N)=O)N1CCCC1=O [Levetiracetam],0.711
5,COc1cc2c(cc1OC)C1CC(=O)C(CC(C)C)CN1CC2 (stereo unspecified) [Tetrabenazine],0.906
6,CC(C)(NC(=O)O[C@@H]1CN2CCC1CC2)c1csc(-c2ccc(F)cc2)n1 [Ibiglustat],1.26
7,COc1cccc(NCC(F)Cn2c3ccc(Br)cc3c3cc(Br)ccc32)c1 (stereo unspecified),0.0819
8,Cc1sc2c(c1C)C(c1ccc(Cl)cc1)=N[C@@H](CC(=O)OC(C)(C)C)c1nnc(C)n1-2,0.3
9,CN1Cc2cc(Cl)ccc2-n2c(nnc2[C@H]2CC[C@H](Oc3ccccn3)CC2)C1 [Balovaptan],1.09
10,CN(C)C(=O)Oc1ccc[n+](C)c1 [Pyridostigmine_(bromide)],0.814
11,Cn1cc(C2=C(c3cn(C4CCN(Cc5ccccn5)CC4)c4ccccc34)C(=O)NC2=O)c2ccccc21 [Enzastaurin],0.997
12,CCOC(=O)c1cncn1[C@H](C)c1ccccc1 [Etomidate_(hydrochloride)],0.749
13,O=S(=O)(CC1CS1)c1ccc(Oc2ccccc2)cc1 (stereo unspecified),0.514
14,C=C(C)[C@H]1CN[C@H](C(=O)O)[C@H]1CC(=O)O [Kainic_acid],0.701
15,COc1ccc(C=C2CCCN=C2c2cccnc2)c(OC)c1 [GTS-21_(dihydrochloride)],0.922
16,COc1ccc(C(CN(C)C)C2(O)CCCCC2)cc1 (stereo unspecified) [Venlafaxine_(hydrochloride)],1.02
17,C/C(=C\c1csc(C)n1)[C@@H]1C[C@@H]2O[C@]2(C)CCC[C@H](C)[C@H](O)[C@@H](C)C(=O)C(C)(C)[C@@H](O)CC(=O)O1 [Epothilone_B],0.842
18,O=C(NO)c1cnc(NC2(c3ccccc3)CCC(F)(F)CC2)nc1,0.867

row,Compound,synaptosome phagocytic index
1,CC(C)(NC(=O)O[C@@H]1CN2CCC1CC2)c1csc(-c2ccc(F)cc2)n1 [Ibiglustat_(L-Malic_acid)],1.05
2,N[C@@H]1C[C@H]1c1ccccc1 [Tranylcypromine_(hemisulfate)],0.949
3,CCN(CCCl)Cc1ccccc1Br [DSP-4_(hydrochloride)],1.15
4,NCC1(CC(=O)O)CCCCC1 [Gabapentin],0.686
5,CCN(C)C(=O)Oc1cccc([C@H](C)N(C)C)c1 [Rivastigmine_(tartrate)],1.02
6,Cc1cccc([C@H](C)c2c[nH]cn2)c1C [Dexmedetomidine_(hydrochloride)],0.931
7,NCC(CC(=O)O)c1ccc(Cl)cc1 (stereo unspecified) [Baclofen],0.783
8,COc1ccc(OC)c(C(=O)N[C@@H]2CN3CCC2CC3)c1,0.646
9,CN1C[C@H](C(=O)N[C@]2(C)O[C@@]3(O)[C@@H]4CCCN4C(=O)[C@H](Cc4ccccc4)N3C2=O)C[C@@H]2c3cccc4[nH]cc(c34)C[C@H]21 [Dihydroergotamine_(mesylate)],0.976
10,CCN(C)C(=O)Oc1cccc([C@H](C)N(C)C)c1 [Rivastigmine],1.03
11,CCOC(=O)c1cncn1[C@H](C)c1ccccc1 [Etomidate],0.926
12,C1=CC[C@@H](c2cccnc2)NC1 [Anatabine_(dicitrate)],0.984
13,CN1CCc2ccccc2C1CNC(=O)c1ccc(Cl)c(Cl)c1 (stereo unspecified),0.901
14,CN(C)c1cc2c(cc1Sc1nc3c(N)nccc3n1CCNCC(C)(C)C)OCO2 [Debio_0932],0.767
15,FC(F)(F)c1ccc(N2CCNCC2)nc1Cl,1.17
16,CNC(=O)ON(C(C)=O)C(=O)NC [Caracemide],0.78
17,CCC(=O)O[C@H]1CC[C@H]2[C@@H]3CCC4=CC(=O)CC[C@]4(C)[C@H]3CC[C@]12C [Testosterone_propionate],0.807
18,Cn1c(CCCC(=O)O)nc2cc(N(CCCl)CCCl)ccc21 [Bendamustine_(hydrochloride)],0.95
